Records with an inconclusive call do not appear. Active and inactive are the calls of the source. Calls follow the shape of the dose curve; as a rule, active = well fitted curve in the direction sought with a large enough effect; inconclusive = small, poorly fitted or top-dose-only effect, or another doubt; inactive = no such curve, though single readings can be large; an effect the other way counts as inactive or inconclusive.
Tests used:
CRL-7250 = normal cell line; test: Cytotoxic Profiling of Annotated Libraries Using Quantitative High-Throughput Screening (AID 1296008); conditions: Five cell lines viability, CellTiter-Glo ATP luminescence, 48-72 h; max response: active compounds read low; also: nearly all actives have a fitted effect of over 60% in size; also: potency is read from the fitted curve at half-maximal effect; as to max response: % is scaled to controls: 0 for no effect and ±100 for the full control effect
Summary of the method: (§1)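 Compounds were pin-transferred onto cells and incubated 48 or 72 hr at 37 degree Celsius, 95% humidity. CellTiter-Glo was added, plates sat 10 min at room temperature, then ATP-coupled luminescence was imaged as the viability read-out.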

HaCat = test: as above; conditions: Five cell lines viability, CellTiter-Glo ATP luminescence, 48-72 h; max response: active compounds read low
Summary of the method: as §1

KB-3-1 = test: as above; conditions: Five cell lines viability, CellTiter-Glo ATP luminescence, 48-72 h; max response: active compounds read low
Summary of the method: as §1

NIH3T3 [1] = test: as above; conditions: Five cell lines viability, CellTiter-Glo ATP luminescence, 48-72 h; max response: active compounds read low
Summary of the method: as §1

C33A = test: Primary qHTS to identify gynecologic anti-cancer compounds using libraries of approved drugs and bioactive compounds (AID 1345084); conditions: Gynecologic cancer cell panel viability, ATPlite luminescence, 48 h; series mostly up to 57.5 µM; also: % is scaled to controls: 0 for no effect and ±100 for the full control effect; nearly all actives have a fitted effect of over 55% in size
Summary of the method: (§2)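 48 h compound exposure at 37 C, 5% CO2; five-point qHTS. ATPlite luminescence readout of cell ATP.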

CAOV3 = test: as above; conditions: Gynecologic cancer cell panel viability, ATPlite luminescence, 48 h; series mostly up to 57.5 µM
Summary of the method: as §2

CASKI = test: as above; conditions: Gynecologic cancer cell panel viability, ATPlite luminescence, 48 h; series mostly up to 57.5 µM
Summary of the method: as §2

Es-2 = test: as above; conditions: Gynecologic cancer cell panel viability, ATPlite luminescence, 48 h; series mostly up to 57.5 µM
Summary of the method: as §2

HeLa = test: as above; conditions: Gynecologic cancer cell panel viability, ATPlite luminescence, 48 h; series mostly up to 57.5 µM
Summary of the method: as §2

Hek293T = test: as above; conditions: Gynecologic cancer cell panel viability, ATPlite luminescence, 48 h, control line for the selectivity index; series mostly up to 57.5 µM
Summary of the method: as §2

JEG-3 = test: as above; conditions: Gynecologic cancer cell panel viability, ATPlite luminescence, 48 h; series mostly up to 57.5 µM
Summary of the method: as §2

OV90 = test: as above; conditions: Gynecologic cancer cell panel viability, ATPlite luminescence, 48 h; series mostly up to 57.5 µM
Summary of the method: as §2

NIH3T3 [2] = test: qHTS assay to identify novel small-molecules to repurpose for Merkel cell carcinoma treatment (AID 1296009); conditions: MCC and control cell lines, CellTiter-Glo viability, 72 h; series mostly up to 44.8 µM; also: nearly all actives have a fitted effect of over 60% in size
Summary of the method: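 Cells exposed to NPC (8-point) and MIPE (11-point) compound dilutions for 72 hr at 37 degree celsius; viability read by CellTiter-Glo luminescence, normalized to no-cell and DMSO in-plate controls.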

Fc1ccc(-c2nc(-c3ccccc3F)[nH]c2-c2ccncc2)cc1
inactive: max response (CRL-7250) 3.37% | max response (HaCat) 4.02% | outcome (KB-3-1) | max response (NIH3T3 [1]) 4.47% | Potency (C33A) | Potency (CAOV3) | Potency (CASKI) | Potency (Es-2) | Potency (HeLa) | Potency (Hek293T) | Potency (JEG-3)

C[C@@H]1O[C@@H](O[C@H]2[C@@H](OC(=O)[C@]34CCC(C)(C)CC3C3=CCC5[C@@]6(C)C[C@H](O)[C@H](O[C@@H]7O[C@H](CO)[C@@H](O)[C@H](O)[C@H]7O[C@@H]7OC[C@@H](O)[C@H](O)[C@H]7O)[C@@](C)(C(=O)O)C6CC[C@@]5(C)[C@]3(C)CC4)OC[C@H](O)[C@@H]2O)[C@H](O)[C@H](O)[C@H]1O[C@@H]1OC[C@@H](O)[C@H](O)[C@H]1O (some centres not stated)
active: Potency (KB-3-1) 2.45 µM
inactive: max response (CRL-7250) 4.52% | max response (HaCat) -2.16% | max response (NIH3T3 [1]) 1.11% | activity change, negative = cytotoxicity (C33A) -27.4% [at 6.55 µM] | activity change, negative = cytotoxicity (CAOV3) 2.23% [at 6.55 µM] | activity change, negative = cytotoxicity (CASKI) -11.2% [at 6.55 µM] | activity change, negative = cytotoxicity (Es-2) 4.6% [at 6.55 µM] | activity change, negative = cytotoxicity (HeLa) -12.9% [at 6.55 µM] | activity change, negative = cytotoxicity (Hek293T) -3.38% [at 6.55 µM]

CC(C)c1noc(C2CCN(c3ncnc(Nc4ccc(S(C)(=O)=O)cc4F)c3[N+](=O)[O-])CC2)n1
inactive: max response (CRL-7250) -0.282% | max response (HaCat) 1.98% | max response (KB-3-1) -4.1% | max response (NIH3T3 [1]) -23.4% | Potency (C33A) | Potency (CAOV3) | Potency (CASKI) | Potency (Es-2) | Potency (HeLa) | Potency (Hek293T) | Potency (JEG-3) | Potency (OV90)

COc1ccccc1-c1ccc(-c2cn(C(=O)N3CCCCC3Cc3ccccc3)nn2)cc1 (configuration not stated)
inactive: outcome (CRL-7250) | max response (HaCat) -29.9% | max response (KB-3-1) 1.87% | outcome (NIH3T3 [1]) | Potency (NIH3T3 [2]) | Potency (C33A) | Potency (CAOV3) | Potency (CASKI) | Potency (Es-2) | Potency (JEG-3)

Cn1c(SCC(=O)N2CCC[C@H]2C(=O)Nc2ccccc2-c2ccccc2)nc2ccccc21
inactive: outcome (CRL-7250) | max response (HaCat) -3.91% | max response (KB-3-1) 7.08% | max response (NIH3T3 [1]) -3.15% | Potency (C33A) | Potency (CAOV3) | Potency (CASKI) | Potency (Es-2) | Potency (HeLa) | Potency (Hek293T) | Potency (JEG-3) | Potency (OV90)

CC1(C)CCC(C)(C)c2cc(C#Cc3ccc(C(=O)O)cc3)ccc21
inactive: max response (CRL-7250) -18.1% | max response (HaCat) -1.18% | max response (KB-3-1) -2.7% | outcome (NIH3T3 [1]) | Potency (NIH3T3 [2]) | Potency (C33A) | Potency (Es-2) | Potency (HeLa) | Potency (Hek293T) | Potency (JEG-3) | Potency (OV90)

COc1ccc(NC(=O)C2C[C@H](C)CC[C@H]2C(C)C)cc1 (some centres not stated)
inactive: outcome (CRL-7250) | max response (HaCat) -2.17% | outcome (KB-3-1) | max response (NIH3T3 [1]) -6.73% | Potency (C33A) | Potency (CAOV3) | Potency (CASKI) | Potency (Es-2) | Potency (HeLa) | Potency (Hek293T) | Potency (JEG-3) | Potency (OV90)

Cc1c(F)ccc(C(=O)Nc2cc([N+](=O)[O-])ccc2N2CCN(C)CC2)c1Cl
inactive: max response (CRL-7250) 1.68% | max response (HaCat) 0.293% | outcome (KB-3-1) | max response (NIH3T3 [1]) 1.43% | Potency (C33A) | Potency (CAOV3) | Potency (CASKI) | Potency (Es-2) | Potency (HeLa) | Potency (Hek293T) | Potency (JEG-3) | Potency (OV90)

COc1c(C)cc(NC(=O)c2nn(Cc3ccc(F)cc3)c3c2CN(C(=O)c2ccc[nH]2)C[C@]3(C)C(N)=O)cc1C
inactive: max response (CRL-7250) -1.93% | max response (HaCat) -0.617% | outcome (KB-3-1) | max response (NIH3T3 [1]) -14% | activity change, negative = cytotoxicity (C33A) 12.3% [at 11.6 µM] | activity change, negative = cytotoxicity (CAOV3) -4.37% [at 11.6 µM] | activity change, negative = cytotoxicity (CASKI) -0.257% [at 11.6 µM] | activity change, negative = cytotoxicity (Es-2) 4.64% [at 11.6 µM] | activity change, negative = cytotoxicity (HeLa) -7.03% [at 11.6 µM] | activity change, negative = cytotoxicity (Hek293T) 7.03% [at 11.6 µM] | activity change, negative = cytotoxicity (JEG-3) 1.95% [at 11.6 µM] | activity change, negative = cytotoxicity (OV90) 16.4% [at 11.6 µM]

— PubChem BioAssay (NCATS)
